# IDE exosite FP: exo-site inhibitors of human IDE, primary screen, biochemical, fluorescence anisotropy, probe displacement; Insulin-degrading enzyme (Homo sapiens), P14735; hit rate 6.3% among 17,000; z-score at 20 µM; purified IDE, FL-6b probe fluorescence polarization; stronger effect = lower value;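 active = z-score of -3 or lower, meaning strong loss of probe binding signal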;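 also: His-tagged human IDE residues 42-1019 made in E. coli with 30 nM FL-6b probe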
# Target sequence (P14735 42-1019 limits assumed): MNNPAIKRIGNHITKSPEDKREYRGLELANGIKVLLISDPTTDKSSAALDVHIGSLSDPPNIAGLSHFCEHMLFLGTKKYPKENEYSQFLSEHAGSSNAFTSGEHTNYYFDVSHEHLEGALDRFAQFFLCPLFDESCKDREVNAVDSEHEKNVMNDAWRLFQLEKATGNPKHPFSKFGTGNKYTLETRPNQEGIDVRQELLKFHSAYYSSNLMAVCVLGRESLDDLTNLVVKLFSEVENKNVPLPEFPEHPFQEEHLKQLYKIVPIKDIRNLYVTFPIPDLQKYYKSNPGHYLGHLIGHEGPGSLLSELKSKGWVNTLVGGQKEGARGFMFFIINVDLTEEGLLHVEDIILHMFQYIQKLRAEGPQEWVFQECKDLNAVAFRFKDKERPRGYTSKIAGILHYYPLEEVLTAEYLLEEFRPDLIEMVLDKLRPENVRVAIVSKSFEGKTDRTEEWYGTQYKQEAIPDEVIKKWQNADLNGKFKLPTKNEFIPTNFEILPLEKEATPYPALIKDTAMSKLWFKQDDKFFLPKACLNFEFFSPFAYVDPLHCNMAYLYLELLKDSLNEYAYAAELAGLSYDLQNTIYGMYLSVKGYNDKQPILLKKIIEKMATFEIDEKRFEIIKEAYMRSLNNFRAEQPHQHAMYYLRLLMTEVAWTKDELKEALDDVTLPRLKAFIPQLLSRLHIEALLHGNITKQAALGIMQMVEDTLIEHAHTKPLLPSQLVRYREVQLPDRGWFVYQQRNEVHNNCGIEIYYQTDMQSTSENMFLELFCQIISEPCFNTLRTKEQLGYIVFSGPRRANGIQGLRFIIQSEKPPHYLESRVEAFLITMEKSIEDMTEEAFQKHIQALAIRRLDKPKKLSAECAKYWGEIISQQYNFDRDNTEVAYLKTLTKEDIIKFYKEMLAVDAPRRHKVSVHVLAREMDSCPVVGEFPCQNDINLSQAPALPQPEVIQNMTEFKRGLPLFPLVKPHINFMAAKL
# * marks the source's active call; other numbers are inactive results; ! = not confirmed by another sample. This is one part of a sample in which hits are shown more often than they occur.
SMILES,IDE exosite FP
CCS(=O)(=O)N1CC(=O)N2[C@@H](CO)[C@@H](c3ccc(C#CC4CCCCC4)cc3)[C@@H]2C1,1.6
COC(=O)c1ccc(CN2CC(=O)N3[C@H](CO)[C@@H](c4ccc(Br)cc4)[C@H]3C2)cc1,2.8
COc1ccc2c3c(n(C)c2c1)[C@@H](CO)N(C(=O)C1CCOCC1)CC31CCN(C(=O)c2ccncc2)CC1,-0.64
COC(=O)c1ccc(CN2CC(=O)N3[C@H](CO)[C@H](c4ccc(-c5cccnc5)cc4)[C@H]3C2)cc1,-1.1
CCN(C[C@H]1N[C@H](CO)[C@H]1c1ccc(-c2cccc(C#N)c2)cc1)C(=O)COC,3.4
O=C(Cc1ccccn1)N1CC(=O)N2[C@H](CO)[C@H](c3ccc(C#CC4CC4)cc3)[C@H]2C1,2.2
O=C(C[C@H]1CC[C@@H]2[C@H](COC[C@H](O)CN2C(=O)Nc2cccc(F)c2)O1)NCCCN1CCOCC1,0.29
O=C(Nc1ccccc1F)N1CC(=O)N2[C@H](CO)[C@@H](c3ccc(-c4ccc(F)cc4)cc3)[C@@H]2C1,1.1
CCC(=O)N1CC(=O)N2[C@H](CO)[C@@H](c3ccc(C#CC(C)C)cc3)[C@@H]2C1,0.36
C[C@@H]1CN([C@@H](C)CO)C(=O)c2cc(NC(=O)C3CC3)ccc2O[C@@H]1CN(C)S(=O)(=O)c1ccccc1,0.11
COc1cccc(-c2ccc(C3[C@@H]4CN(C(=O)c5cnccn5)C[C@H]3N4)cc2)c1 (stereo partly specified),-8.7*!
C/C=C/c1ccc([C@H]2[C@@H](CO)N3C(=O)CN(C(=O)Nc4ccc(OC)cc4)C[C@@H]23)cc1,0.83
O=C(C1CCOCC1)N1CC2(C1)[C@@H](c1ccccc1)[C@H](CO)N2Cc1ccccc1F,0.82
O=C(C1CCOCC1)N1C[C@@H]2N[C@H](C1)C2c1ccc(-c2ccccc2F)cc1 (stereo partly specified),-3*!
COc1ccccc1C#Cc1ccc([C@@H]2[C@H](CO)N3CCCCN(S(C)(=O)=O)C[C@@H]23)cc1,-18*
O=C(NC1CCCC1)N1CCCCN2[C@H](CO)[C@@H](c3ccc(-c4cccnc4)cc3)[C@H]2C1,-0.77
O=C(c1cnccn1)N1CC(=O)N2[C@H](C1)[C@H](c1ccc(C#CCC3CCCC3)cc1)[C@@H]2CO,3.9
Cc1ccc(-c2ccc([C@H]3[C@@H](CO)N4CCCCN(Cc5cncnc5)C[C@H]34)cc2)cc1,-0.17
O=C(C1CCOCC1)N1CC(=O)N2[C@@H](CO)[C@@H](c3ccc(C#Cc4cccc(F)c4)cc3)[C@@H]2C1,-4.8*
O=C(Nc1ccccc1F)N1CCCCN2[C@H](C1)[C@H](c1ccc(C#Cc3ccccc3)cc1)[C@@H]2CO,-2.1
CN(C)C(=O)c1ccc(-c2ccccc2[C@H]2[C@@H](CO)N(C(=O)C3CC3)[C@H]2C#N)cc1,-0.42
N#C[C@H]1[C@@H](c2ccc(C3=CCCC3)cc2)[C@@H](CO)N1C(=O)Nc1ccccc1F,2.4
O=C(C1CCCCC1)N1CC(=O)N2[C@H](CO)[C@H](c3ccc(C#Cc4cccc(F)c4)cc3)[C@H]2C1,-2.9
CO[C@@H]1CN(C)C(=O)c2cc(NS(=O)(=O)c3ccc(Cl)cc3)ccc2OC[C@H](C)N(C(=O)NC(C)C)C[C@H]1C,1.8
O=C(C[C@@H]1C[C@H]2c3cc(NC(=O)CC4CC4)ccc3O[C@H]2[C@H](CO)O1)NCC1CC1,1.1
SMILES,IDE exosite FP
CN(C)CC(=O)N1[C@H](C#N)[C@@H](c2ccccc2-c2ccccc2F)[C@@H]1CO,-0.56
COc1cccc(-c2ccc([C@H]3[C@@H](CO)N4C(=O)CN(C(=O)NC(C)C)C[C@@H]34)cc2)c1,-5.4*
COc1ccc(C[C@H]2CCn3nncc3COC[C@H](CC(C)C)NC2=O)cc1,-1.5
C/C=C/c1ccc([C@H]2[C@H](CO)N3C(=O)CN(C(=O)Nc4ccc(F)cc4)C[C@@H]23)cc1,-0.17
C/C=C/c1ccc([C@H]2[C@@H](C#N)N(C(=O)Cc3ccccn3)[C@@H]2CO)cc1,2.2
Cc1ccc(-c2ccc([C@@H]3[C@@H](CO)N4C(=O)CN(C(=O)Nc5ccc(F)cc5)C[C@H]34)cc2)cc1,1.4
O=C(C1CCCCC1)N1CC(=O)N2[C@H](CO)[C@H](c3ccc(-c4cccnc4)cc3)[C@H]2C1,-4.7*
Cc1cccc(-c2ccc([C@H]3[C@H](CO)N4CCCCN(Cc5cncnc5)C[C@@H]34)cc2)c1,-7.4*
CN(C)CC(=O)N1C[C@@H]2N[C@H](C1)C2c1ccc(C2=CCCCC2)cc1 (stereo partly specified),0.7
O=C(C[C@H]1CC[C@H]2[C@@H](COC[C@@H](O)CN2CCc2ccccc2)O1)NCCCN1CCOCC1,-0.44
CN(C)C(=O)c1cccc(-c2ccc(C3[C@@H]4CN(S(=O)(=O)c5cccc(Cl)c5)C[C@H]3N4)cc2)c1 (stereo partly specified),0.24
C[C@@H]1CCCn2nncc2COCCNC1=O,0.29
O=C(Nc1ccccc1F)N1CCCCN2[C@H](C1)[C@H](c1ccc(C3=CCCC3)cc1)[C@@H]2CO,4.4
CN(C)CC(=O)N1CCCCN2[C@H](C1)[C@H](c1ccc(-c3ccccc3)cc1)[C@@H]2CO,1.5
CCCNC(=O)N1C[C@@H]2N[C@H](C1)C2c1ccc(-c2ccccc2C)cc1 (stereo partly specified),-7.8*!
CNC(=O)C[C@H]1CC[C@@H]2[C@H](COC[C@@H](O)CN2Cc2ccccc2F)O1,-0.032
COCC(=O)Nc1ccc2c(c1)[C@@H]1C[C@H](CC(=O)N[C@@H](C)c3ccccc3)O[C@@H](CO)[C@@H]1O2,1.4
C/C=C/c1ccc([C@H]2[C@@H](CO)N3CCCCN(C(=O)Nc4ccccc4F)C[C@@H]23)cc1,-0.84
Cc1cccc(-c2ccc([C@H]3[C@@H](CO)N4CCCCN(C(=O)c5ccc6c(c5)OCO6)C[C@H]34)cc2)c1,-8.1*
CCCNC(=O)N1CC(=O)N2[C@H](CO)[C@H](c3ccc(C#Cc4cccc(F)c4)cc3)[C@@H]2C1,-8.5*
CC[C@@H]1C/C=C\C[C@H](c2ccc(OC)cc2OC)NC(=O)[C@H](C)CC(=O)N1,-0.61
O=C(C1CC1)N1CC(=O)N2[C@H](CO)[C@H](c3ccc(Br)cc3)[C@@H]2C1,4.3
N#C[C@H]1[C@@H](c2ccccc2C2=CCCC2)[C@@H](CO)N1C(=O)C1CC1,3.2
O=C(C1CCC1)N1CC(=O)N2[C@H](CO)[C@H](c3ccc(-c4ccccc4F)cc3)[C@@H]2C1,-3.2*
O=C(C1CCOCC1)N1CC(=O)N2[C@H](CO)[C@@H](c3ccc(Br)cc3)[C@H]2C1,0.54
SMILES,IDE exosite FP
O=C(c1ccccc1F)N1CC(=O)N2[C@H](CO)[C@@H](c3ccc(C#Cc4ccc(F)cc4)cc3)[C@@H]2C1,1.4
CCC(=O)N1[C@H](CN(C)C(C)=O)[C@H](c2ccc(C3=CCCC3)cc2)[C@@H]1CO,0.73
O=C(NC1CCCC1)N1CC(=O)N2[C@H](CO)[C@H](c3ccc(-c4cccnc4)cc3)[C@@H]2C1,-3.4*
O=C(CCN1CCCCC1)NCC[C@@H]1CC[C@@H](NS(=O)(=O)c2cccc(Cl)c2)[C@H](CO)O1,1.2
CCCC#Cc1ccc([C@@H]2[C@@H](CO)N3C(=O)CN(C(=O)c4ccccn4)C[C@H]23)cc1,0.41
CCS(=O)(=O)N1CC(=O)N2[C@H](CO)[C@H](c3ccc(-c4ccc(F)cc4)cc3)[C@@H]2C1,2.5
CN(C)C(=O)C[C@H]1C[C@H]2c3cc(NC(=O)Nc4ccc(F)cc4)ccc3O[C@H]2[C@@H](CO)O1,-0.39
CNC[C@@H]1Oc2ncc(-c3cncnc3)cc2C(=O)N([C@H](C)CO)C[C@@H]1C,-2

# Compound activity as filed in PubChem BioAssay.
